Reference: PubChem BioAssay
Active and inactive are the calls of the source. Unless noted, no rule for the calls is given here.

Tests used:
[1] = system: Wnt5a (protein binding on small-molecule microarray); assay: Wnt5a binders on small-molecule microarray, primary screen, biophysical, 635/667 nm fluorescence (AID 1142); details: 635 nm fluorescence, higher = more signal;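 also: fluorescence read at 667 nm with signal to noise per printed feature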
[2] = cell viability in Huh7 cells, primary screen, cytotoxicity control for HCV replication inhibitor project, CellTiter-Glo luminescence, basal, 48 h (AID 1143); details: Huh7 HCV replicon, higher = more signal, called active from +8 up or from −8 down;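 also: Huh7 hepatoma cells carrying a hepatitis C replication reporter with no stimulus; test concentration not given here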
[3] = P. aeruginosa biofilm formation inhibitors, primary screen, PAO1 strain, BacTiter-Glo luminescence, LB-PBS (AID 1144); details: 12 h, higher = more signal
[4] = CREB reporter modulators without forskolin, primary screen, cell-based, PC12, CRE-LacZ reporter, unstimulated (AID 1145); details: no forskolin, luminescence, 4.5 h, higher = more signal, called active from +8 up or from −8 down
[5] = CREB reporter modulators under forskolin, primary screen, cell-based, PC12, CRE-LacZ reporter, forskolin-stimulated (AID 1146); details: luminescence, 4.5 h, higher = more signal, called active from +8 up or from −8 down;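 also: PC12 cells with 6xCRE LacZ reporter stimulated by forskolin 10 µM; beta-galactosidase reporter signal reflecting CREB driven transcription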
[6] = biological target: Streptavidin (Streptomyces avidinii) (UniProt P22629); assay: streptavidin binders on small-molecule microarray, primary screen, artefact control for SMM compound annotation, biophysical, 635/667 nm fluorescence (AID 1147); details: streptavidin binding, higher = more signal;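 also: signal reflects streptavidin binding to arrayed compounds as a control protein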
Sequence of Streptavidin (Streptomyces avidinii) (P22629 whole entry, looked up): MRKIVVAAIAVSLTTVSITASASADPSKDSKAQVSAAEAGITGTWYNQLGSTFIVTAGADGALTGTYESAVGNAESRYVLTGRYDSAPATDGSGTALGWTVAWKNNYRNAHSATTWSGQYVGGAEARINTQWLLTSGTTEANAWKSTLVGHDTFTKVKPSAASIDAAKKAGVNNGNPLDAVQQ

[7] = small-molecule binders of probe aInhba, primary screen, biochemical, small-molecule microarray, 635/667 nm fluorescence (AID 1148); details: higher = more signal;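 also: score merges 667nm spot fluorescence with signal-to-noise for antibody binding to printed compounds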
Torsin-1A (Homo sapiens) [8] = biological target: Torsin-1A (Homo sapiens) (UniProt O14656); assay: torsin A binders from cell lysate, primary screen, small-molecule microarray, wild-type, 635/667 nm (AID 1149); details: COS7 hTOR1A-WT lysate, 635 nm fluorescence, higher = more signal
Sequence of Torsin-1A (Homo sapiens) (O14656 whole entry, looked up): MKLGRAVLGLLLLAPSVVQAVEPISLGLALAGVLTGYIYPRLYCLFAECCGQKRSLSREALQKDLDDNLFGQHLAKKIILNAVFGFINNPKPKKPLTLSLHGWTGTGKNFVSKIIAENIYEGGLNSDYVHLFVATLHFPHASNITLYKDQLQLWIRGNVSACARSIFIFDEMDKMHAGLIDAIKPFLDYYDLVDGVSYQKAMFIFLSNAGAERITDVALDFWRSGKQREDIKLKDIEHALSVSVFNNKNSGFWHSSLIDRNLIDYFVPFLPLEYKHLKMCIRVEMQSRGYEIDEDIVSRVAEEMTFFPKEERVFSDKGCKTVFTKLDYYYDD

Torsin-1A (Homo sapiens) [9] = biological target: Torsin-1A (Homo sapiens) (UniProt O14656); assay: small-molecule binders of mutant TOR1A in lysate, primary screen, cell lysate, small-molecule microarray, COS7 lysate, 635/667 nm fluorescence (AID 1150); details: COS7 hTOR1A mutant lysate, 635 nm fluorescence, higher = more signal;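 also: score pools 667 nm emission and signal to noise measuring lysate protein binding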
[10] = system: Sonic hedgehog protein (Shh); assay: small-molecule binders of Shh protein, primary screen, biochemical, small-molecule microarray, 635/667 nm fluorescence (AID 1151); details: small-molecule microarray binding, 635 nm fluorescence; higher = more signal;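 also: Shh protein binding to compounds spotted on small-molecule microarray slides; score combines spot fluorescence intensity with signal-to-noise across triplicate slides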
[11] = E. coli DRC41 culture turbidity changes, primary screen, E. coli filamentation inducer project, strain DRC41, OD650, 48 h (AID 1152);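 also: E. coli MC1000 strain DRC41 lacking acrAB efflux pump and sulA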; details: E. coli DRC41 (acrAB sulA), higher = more signal, called active from +8 up or from −8 down
[12] = small-molecule binders of probe aLefty1, primary screen, biochemical, small-molecule microarray, 635/667 nm fluorescence (AID 1153); details: higher = more signal;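 also: score merges spot fluorescence with signal-to-noise ratio from the scanned slide images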
[13] = PSAC antagonists in infected red cells, primary screen, cell-based, P. falciparum Indochina, OD700, 1 h (AID 1154); details: P. falciparum Indochina infected RBC osmotic lysis, higher = more signal, called active from +8 up or from −8 down
[14] = PSAC antagonists in infected red cells, primary screen, cell-based, P. falciparum Indochina, OD700, 2 h (AID 1155);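 also: lysis reports solute entry through the parasite surface anion channel PSAC; channel blockers reduce lysis of infected cells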; details: P. falciparum Indochina infected erythrocytes, osmotic lysis OD700; higher = more signal, called active from +8 up or from −8 down
[15] = osmotic lysis modulators in infected erythrocytes, primary screen, PSAC antagonist project, cell-based, P. falciparum Indochina, OD700, 3 h (AID 1156); details: higher = more signal, called active from +8 up or from −8 down
[16] = PSAC antagonists in infected red cells, primary screen, cell-based, P. falciparum Indochina, OD700, 18 h (AID 1157); details: P. falciparum Indochina infected erythrocytes, osmotic lysis OD700, 18 h; higher = more signal, called active from +8 up or from −8 down
[17] = modulators of S6 phosphorylation in cells, primary screen, cell-based, A549, cytoblot, luminescence, serum-stimulated (AID 1158); details: A549 phospho-S6 cytoblot, 5 h, higher = more signal;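 also: serum-stimulated A549 lung adenocarcinoma cells; signal is phosphorylated S6 detected by cytoblot immunostaining with HRP secondary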
[18] = biological target: NADPH oxidase 2 (Homo sapiens) (UniProt P04839); assay: NOX2-dependent H2O2 signal modulators, primary screen, NOX inhibitor project, cell-based, HEK293-NOX2, PMA-stimulated, Amplex Red fluorescence (AID 1159); details: 45 min, higher = more signal, called active from +8 up or from −8 down; also: test concentration not given here
Sequence of NADPH oxidase 2 (Homo sapiens) (P04839 whole entry, looked up): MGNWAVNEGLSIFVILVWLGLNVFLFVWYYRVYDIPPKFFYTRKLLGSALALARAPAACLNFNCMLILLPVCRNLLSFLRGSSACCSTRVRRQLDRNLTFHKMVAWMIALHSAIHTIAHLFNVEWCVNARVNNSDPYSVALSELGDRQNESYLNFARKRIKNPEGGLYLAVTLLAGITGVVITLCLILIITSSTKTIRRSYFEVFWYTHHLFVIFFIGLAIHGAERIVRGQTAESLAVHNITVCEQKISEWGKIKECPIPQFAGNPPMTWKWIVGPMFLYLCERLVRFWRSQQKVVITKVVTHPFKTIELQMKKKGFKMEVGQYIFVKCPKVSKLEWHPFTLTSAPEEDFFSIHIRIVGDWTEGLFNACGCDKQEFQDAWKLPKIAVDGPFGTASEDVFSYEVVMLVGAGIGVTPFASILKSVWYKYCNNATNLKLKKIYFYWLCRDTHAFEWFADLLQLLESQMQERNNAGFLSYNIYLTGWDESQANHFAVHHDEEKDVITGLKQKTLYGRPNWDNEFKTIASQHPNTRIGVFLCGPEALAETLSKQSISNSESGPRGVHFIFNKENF

[19] = biological target: NADPH oxidase 4 (Homo sapiens) (UniProt Q9NPH5); assay: NOX4-dependent H2O2 signal modulators, primary screen, NOX inhibitor project, cell-based, HEK293-NOX4, tetracycline-induced, Amplex Red fluorescence (AID 1160); details: 45 min, higher = more signal, called active from +8 up or from −8 down
Sequence of NADPH oxidase 4 (Homo sapiens) (Q9NPH5 whole entry, looked up): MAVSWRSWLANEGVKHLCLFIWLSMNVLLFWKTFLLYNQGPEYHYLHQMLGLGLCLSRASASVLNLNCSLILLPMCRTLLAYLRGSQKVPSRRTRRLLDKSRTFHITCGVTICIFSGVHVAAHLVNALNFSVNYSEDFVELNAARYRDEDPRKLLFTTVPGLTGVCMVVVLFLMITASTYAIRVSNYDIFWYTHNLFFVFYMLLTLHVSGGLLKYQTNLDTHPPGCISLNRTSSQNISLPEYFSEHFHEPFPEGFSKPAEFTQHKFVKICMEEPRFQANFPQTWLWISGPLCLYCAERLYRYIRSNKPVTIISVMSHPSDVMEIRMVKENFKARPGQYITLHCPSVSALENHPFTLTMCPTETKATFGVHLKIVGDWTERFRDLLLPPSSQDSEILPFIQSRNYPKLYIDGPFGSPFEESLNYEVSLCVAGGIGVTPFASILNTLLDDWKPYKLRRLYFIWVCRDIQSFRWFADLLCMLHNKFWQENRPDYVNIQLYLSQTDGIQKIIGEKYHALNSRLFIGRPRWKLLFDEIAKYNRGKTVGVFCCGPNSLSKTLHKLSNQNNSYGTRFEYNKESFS

[20] = biological target: NADPH oxidase 5 (Homo sapiens) (UniProt Q96PH1); assay: NOX5-dependent H2O2 signal modulators, primary screen, NOX inhibitor project, cell-based, HEK293-NOX5, Amplex Red fluorescence (AID 1161); details: HEK293-NOX5, ionomycin, 45 min, higher = more signal
Sequence of NADPH oxidase 5 (Homo sapiens) (Q96PH1 whole entry, looked up): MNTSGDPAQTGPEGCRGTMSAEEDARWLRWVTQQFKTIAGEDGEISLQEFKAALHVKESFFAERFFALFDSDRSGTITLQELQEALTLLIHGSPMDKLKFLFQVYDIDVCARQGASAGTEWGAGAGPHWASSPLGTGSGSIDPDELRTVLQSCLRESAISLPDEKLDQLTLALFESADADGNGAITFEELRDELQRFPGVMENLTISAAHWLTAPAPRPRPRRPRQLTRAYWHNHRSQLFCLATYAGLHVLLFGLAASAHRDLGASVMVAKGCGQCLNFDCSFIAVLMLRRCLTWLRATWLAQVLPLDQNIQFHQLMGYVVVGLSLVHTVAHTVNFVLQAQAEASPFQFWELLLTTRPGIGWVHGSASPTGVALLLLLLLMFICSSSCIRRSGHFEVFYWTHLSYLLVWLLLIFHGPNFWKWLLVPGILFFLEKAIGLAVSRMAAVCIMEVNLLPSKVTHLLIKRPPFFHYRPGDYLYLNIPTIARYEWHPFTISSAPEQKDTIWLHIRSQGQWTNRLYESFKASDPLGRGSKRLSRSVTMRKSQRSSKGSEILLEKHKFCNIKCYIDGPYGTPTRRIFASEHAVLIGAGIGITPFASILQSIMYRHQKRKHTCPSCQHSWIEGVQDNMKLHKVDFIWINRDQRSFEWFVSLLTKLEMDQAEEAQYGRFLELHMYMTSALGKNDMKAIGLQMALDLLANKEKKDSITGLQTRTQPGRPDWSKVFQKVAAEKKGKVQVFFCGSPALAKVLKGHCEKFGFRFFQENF

| Compound | composite z-score [1] | z-score [2] | z-score [3] | z-score [4] | z-score [5] | composite z-score [6] | composite z-score [7] | composite z-score (Torsin-1A (Homo sapiens) [8]) | composite z-score (Torsin-1A (Homo sapiens) [9]) | composite z-score [10] | z-score [11] | composite z-score [12] | z-score [13] | z-score [14] | z-score [15] | z-score [16] | z-score [17] | z-score [18] | z-score [19] | z-score [20] |
| --- | --- | --- | --- | --- | --- | --- | --- | --- | --- | --- | --- | --- | --- | --- | --- | --- | --- | --- | --- | --- |
| O=C1C[C@@](C(=O)NCCN2CCOCC2)(c2ccc([N+](=O)[O-])cc2)[C@@H](c2ccc(CO)cc2)N1CC12CC3CC(CC(C3)C1)C2 | 0.455 | -5.78 (inactive) | 0.881 (inactive) | 1.62 (inactive) | -0.0481 (inactive) | 0.379 | 0.0154 | 0.179 | 1.21 | 1.37 | -3.18 (inactive) | 0.394 | 4.51 (inactive) | 1.23 (inactive) | 1.24 (inactive) | 0.548 (inactive) | 0.101 | -4.27 (inactive) | -2.56 (inactive) | -1.06 |
| COC(=O)[C@@]1(Cc2ccc(F)cc2)[C@H]2c3cc(C(=O)N4CCCC4)n(CCCNc4ncc(C(F)(F)F)cc4Cl)c3C[C@H]2CN1C(=O)c1ccccc1 | -0.026 | -1.89 (inactive) | -0.0456 (inactive) | 1.74 (inactive) | -0.152 (inactive) | 0.919 | 0.656 | -0.107 | -0.0136 | -0.516 | -2.31 (inactive) | 0.4 | 1.58 (inactive) | 0.852 (inactive) | 1.01 (inactive) | 0.863 (inactive) | -0.626 | -0.299 (inactive) | -2.23 (inactive) | -0.307 |
| COC(=O)[C@@]1(Cc2ccccc2)[C@H]2c3cc(C(=O)N(C)C)n(Cc4ccsc4Br)c3C[C@H]2CN1C(=O)c1ccccc1 | 0.211 | -3.35 (inactive) | -0.166 (inactive) | 0.58 (inactive) | 0.751 (inactive) | 1.09 | 0.0737 | 0.856 | 0.508 | -1.21 | -0.775 (inactive) | 1.04 | 6.57 (inactive) | 1.07 (inactive) | 0.923 (inactive) | 1.25 (inactive) | -0.259 | -0.111 (inactive) | 0.106 (inactive) | 0.723 |
| Cc1ccc(N2C(=O)c3ccccc3[C@@H](C(=O)NC3CC3)[C@@H]2c2ccc(CO)cc2)nc1 | -0.645 | 0.256 (inactive) | -0.754 (inactive) | -0.062 (inactive) | 0.986 (inactive) | -1.76 | -0.282 | 1.23 | 0.969 | -0.958 | -0.0739 (inactive) | -0.138 | 1.92 (inactive) | -0.325 (inactive) | 0.62 (inactive) | -0.0389 (inactive) | -0.179 | 0.355 (inactive) | -0.647 (inactive) | -1.51 |
| CC(C)(C)OC(=O)CC[C@]1(C(=O)N2CCOCC2)N=C(c2ccc(OCCCO)cc2)O[C@H]1c1ccccc1N=[N+]=[N-] | 0.846 | -0.884 (inactive) | 1.17 (inactive) | 1.31 (inactive) | -1.4 (inactive) | 1.42 | 0.236 | 0.64 | 1.7 | -0.371 | 1.52 (inactive) | 0.171 | 33 (active) | 31.2 (active) | 1.75 (inactive) | 2.8 (inactive) | -0.435 | -1.71 (inactive) | -0.279 (inactive) | -1.94 |
| CC(=O)NCCCC[C@@H]1NC(=O)[C@H]2C[C@@H](C(=O)NCCCCCCNC(=O)CS)[C@@H](c3ccc(O)cc3)N2C1=O | 0.151 | -0.133 (inactive) | -0.619 (inactive) | -0.528 (inactive) | 0.14 (inactive) | -1.22 | 0.0074 | 0.365 | 2.14 | 1.22 | 0.0783 (inactive) | 0.132 | 4.2 (inactive) | 0.507 (inactive) | 3.45 (inactive) | 0.301 (inactive) | -0.371 | 0.294 (inactive) | -0.187 (inactive) | 0.673 |
| NC(=O)NCC#Cc1ccc2c(c1)[C@]1(C(=O)N2)[C@H](c2ccc(O)cc2)N2[C@H](c3ccccc3)[C@H](c3ccccc3)OC(=O)[C@H]2[C@@H]1C(=O)O | -0.763 | 0.0192 (inactive) | -0.248 (inactive) | 0.895 (inactive) | -0.226 (inactive) | -0.256 | -0.299 | -1.13 | -0.914 | -0.453 | -0.876 (inactive) | -0.573 | 3.1 (inactive) | 0.179 (inactive) | 0.259 (inactive) | 0.485 (inactive) | -0.0856 | 0.879 (inactive) | -0.0146 (inactive) | -0.305 |
| COCCOC(=O)N1C(=O)[C@@]2(c3cc(C#CCCO)ccc31)[C@H](C(N)=O)[C@H]1C(=O)O[C@H](c3ccccc3)[C@H](c3ccccc3)N1[C@@H]2c1ccc(O)cc1 | 0.186 | 0.505 (inactive) | 0.676 (inactive) | -0.602 (inactive) | -0.702 (inactive) | -0.36 | -0.163 | -0.192 | -0.176 | -0.412 | -0.903 (inactive) | -0.15 | 2.44 (inactive) | 0.213 (inactive) | -0.458 (inactive) | -0.0317 (inactive) | -0.237 | 0.463 (inactive) | 0.561 (inactive) | 0.728 |
| CCCC=C(CCC)[C@@H](NC(=O)c1cccs1)c1ccc(C(F)(F)F)cc1 | 0.374 | -3.78 (inactive) | -0.407 (inactive) | -0.761 (inactive) | 0.796 (inactive) | 0.882 | 0.473 | 0.598 | 0.704 | 1.18 | -0.938 (inactive) | 0.504 | 3.15 (inactive) | -0.119 (inactive) | 1.36 (inactive) | -1.39 (inactive) | 1.42 | -4.56 (inactive) | -3.52 (inactive) | -2.77 |
